Experimental data as given in PubChem BioAssay AID1159580 (chemical genetic matrix, 2015).
Hit rate of the full screen: of about 5,500 compounds, about 2,000 (36%) were called active. About 18% were inconclusive and are not listed. Rule as the data show it: active = normalized growth mostly below about 0.91 (no sharp cut-off); inconclusive = no clear call, values can overlap the other calls; inactive = mostly above about 0.92. This is one part of the list.

Test: chemical genetic growth profiling, strain panel (AID 1159580);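 also: tested at 20 µM; growth read once vehicle control cultures reached saturation at 30 °C; 1 = growth at the plate median or of vehicle wells; lower values mean less growth of the strain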
Details: growth OD

Measured: normalized growth

CNC(=O)Oc1cccc2c1OC(C)(C)C2
inactive: S. cerevisiae deletion strains, locus YAL013W, strain DEP1, active compounds read low 1.01 | S. cerevisiae deletion strains, locus YBR021W, strain FUR4, active compounds read low 0.994 | S. cerevisiae deletion strains, locus YBR229C, strain ROT2, active compounds read low 1 | S. cerevisiae deletion strains, locus YCL029C, strain bik1, active compounds read low 1 | S. cerevisiae deletion strains, locus YDL035C, strain GPR1, active compounds read low 1.01 | S. cerevisiae deletion strains, locus YDL074C, strain BRE1, active compounds read low 1.03 | S. cerevisiae deletion strains, locus YDL101C, strain DUN1, active compounds read low 1.02 | S. cerevisiae deletion strains, locus YDL134C, strain PPH21, active compounds read low 0.997 | S. cerevisiae deletion strains, locus YDL185W, strain tfp1, active compounds read low 0.978 | S. cerevisiae deletion strains, locus YDL192W, strain arf1, active compounds read low 1 | S. cerevisiae deletion strains, locus YDR101C, strain arx1, active compounds read low 0.992 | S. cerevisiae deletion strains, locus YDR150W, strain NUM1, active compounds read low 1.01 | S. cerevisiae deletion strains, locus YDR162C, strain NBP2, active compounds read low 1.01 | S. cerevisiae deletion strains, locus YDR318W, strain mcm21, active compounds read low 0.995 | S. cerevisiae deletion strains, locus YDR388W, active compounds read low 0.996 | S. cerevisiae deletion strains, locus YDR502C, strain sam2, active compounds read low 1 | S. cerevisiae deletion strains, locus YEL061C, strain CIN8, active compounds read low 1 | S. cerevisiae deletion strains, locus YER110C, active compounds read low 0.993 | S. cerevisiae deletion strains, locus YER155C, strain BEM2, active compounds read low 1.02 | S. cerevisiae deletion strains, locus YER167W, strain BCK2, active compounds read low 1.02 | S. cerevisiae deletion strains, locus YGL078C, strain dbp3, active compounds read low 0.979 | S. cerevisiae deletion strains, locus YGL086W, strain mad1, active compounds read low 0.995 | S. cerevisiae deletion strains, locus YGL248W, strain PDE1, active compounds read low 1.01 | S. cerevisiae deletion strains, locus YGR078C, strain PAC10, active compounds read low 1.01 | S. cerevisiae deletion strains, locus YGR135W, strain pre9, active compounds read low 1 | S. cerevisiae deletion strains, locus YGR229C, strain SMI1, active compounds read low 1.02 | S. cerevisiae deletion strains, locus YGR252W, strain gcn5, active compounds read low 0.99 | S. cerevisiae deletion strains, locus YHR030C, strain SLT2, active compounds read low 1.01 | S. cerevisiae deletion strains, locus YHR079C, strain IRE1 (second series), active compounds read low 0.996 | S. cerevisiae deletion strains, locus YHR094C, strain hxt1, active compounds read low 0.994 | S. cerevisiae deletion strains, locus YHR129C, strain ARP1, active compounds read low 1.01 | S. cerevisiae deletion strains, locus YHR200W, strain rpn10, active compounds read low 1 | S. cerevisiae deletion strains, locus YIL066C, strain RNR3, active compounds read low 1.01 | S. cerevisiae deletion strains, locus YIL073C, strain SPO22, active compounds read low 1.04 | S. cerevisiae deletion strains, locus YIL125W, strain kgd1, active compounds read low 0.987 | S. cerevisiae deletion strains, locus YIR030C, strain dcg1, active compounds read low 0.996 | S. cerevisiae deletion strains, locus YJL095W, strain BCK1, active compounds read low 1 | S. cerevisiae deletion strains, locus YJL134W, strain LCB3, active compounds read low 1 | S. cerevisiae deletion strains, locus YJL168C, strain set2, active compounds read low 0.997 | S. cerevisiae deletion strains, locus YJL187C, strain SWE1 (second series), active compounds read low 1.01 | S. cerevisiae deletion strains, locus YJR043C, strain POL32, active compounds read low 1.01 | S. cerevisiae deletion strains, locus YJR075W, strain HOC1, active compounds read low 1.01 | S. cerevisiae deletion strains, locus YKL009W, strain mrt4, active compounds read low 1.01 | S. cerevisiae deletion strains, locus YKL068W, active compounds read low 0.987 | S. cerevisiae deletion strains, locus YKL085W, strain MDH1 (second series), active compounds read low 0.978 | S. cerevisiae deletion strains, locus YKL085W, strain MDH1, active compounds read low 0.978 | S. cerevisiae deletion strains, locus YKL190W, strain CNB1, active compounds read low 1.02 | S. cerevisiae deletion strains, locus YKR001C, strain vps1, active compounds read low 0.999 | S. cerevisiae deletion strains, locus YLR039C, strain RIC1, active compounds read low 1.04 | S. cerevisiae deletion strains, locus YLR058C, strain SHM2, active compounds read low 1.01 | S. cerevisiae deletion strains, locus YLR102C, strain apc9, active compounds read low 1 | S. cerevisiae deletion strains, locus YLR262C, strain YPT6, active compounds read low 1.06 | S. cerevisiae deletion strains, locus YLR268W, strain sec22, active compounds read low 1.01 | S. cerevisiae deletion strains, locus YLR330W, strain CHS5, active compounds read low 1 | S. cerevisiae deletion strains, locus YLR342W, strain FKS1 (second series), active compounds read low 1.02 | S. cerevisiae deletion strains, locus YLR371W, strain rom2, active compounds read low 0.993 | S. cerevisiae deletion strains, locus YLR418C, strain cdc73, active compounds read low 0.973 | S. cerevisiae deletion strains, locus YML016C, strain PPZ1, active compounds read low 1 | S. cerevisiae deletion strains, locus YML032C, strain rad52, active compounds read low 1 | S. cerevisiae deletion strains, locus YML124C, strain tub3, active compounds read low 0.999 | S. cerevisiae deletion strains, locus YMR078C, strain ctf18, active compounds read low 0.988 | S. cerevisiae deletion strains, locus YMR223W, strain ubp8, active compounds read low 0.992 | S. cerevisiae deletion strains, locus YMR263W, strain SAP30, active compounds read low 0.992 | S. cerevisiae deletion strains, locus YMR307W, strain GAS1, active compounds read low 1.02 | S. cerevisiae deletion strains, locus YNL067W, strain RPL9B, active compounds read low 1.02 | S. cerevisiae deletion strains, locus YNL128W, strain TEP1, active compounds read low 1.02 | S. cerevisiae deletion strains, locus YNL153C, strain GIM3, active compounds read low 1.01 | S. cerevisiae deletion strains, locus YNL233W, strain BNI4, active compounds read low 1.02 | S. cerevisiae deletion strains, locus YNL250W, strain rad50, active compounds read low 0.967 | S. cerevisiae deletion strains, locus YNL271C, strain bni1, active compounds read low 0.977 | S. cerevisiae deletion strains, locus YNL298W, strain CLA4, active compounds read low 0.986 | S. cerevisiae deletion strains, locus YNL307C, strain MCK1, active compounds read low 0.995 | S. cerevisiae deletion strains, locus YNL322C, strain KRE1, active compounds read low 1.01 | S. cerevisiae deletion strains, locus YNR052C, strain pop2, active compounds read low 1 | S. cerevisiae deletion strains, locus YOL006C, strain TOP1, active compounds read low 1.01 | S. cerevisiae deletion strains, locus YOL012C, strain htz1 0.992 | S. cerevisiae deletion strains, locus YOL147C, strain pex11, active compounds read low 0.996 | S. cerevisiae deletion strains, locus YOR061W, strain CKA2, active compounds read low 1 | S. cerevisiae deletion strains, locus YOR069W, strain VPS5, active compounds read low 1.01 | S. cerevisiae deletion strains, locus YOR136W, strain idh2, active compounds read low 0.993 | S. cerevisiae deletion strains, locus YOR144C, strain elg1, active compounds read low 1 | S. cerevisiae deletion strains, locus YOR184W, strain ser1, active compounds read low 1.01 | S. cerevisiae deletion strains, locus YOR316C, strain cot1, active compounds read low 0.996 | S. cerevisiae deletion strains, locus YPL055C, strain LGE1, active compounds read low 1.03 | S. cerevisiae deletion strains, locus YPL241C, strain CIN2, active compounds read low 1 | S. cerevisiae deletion strains, locus YPR119W, strain clb2, active compounds read low 0.993 | S. cerevisiae deletion strains, locus YPR141C, strain kar3, active compounds read low 0.973 | S. cerevisiae deletion strains, locus YPR163C, strain tif3, active compounds read low 0.987 | S. cerevisiae deletion strains, locus YPR167C, strain met16, active compounds read low 0.999 | S. cerevisiae deletion strains, strain wtn01, active compounds read low 0.994 | S. cerevisiae strains, strain wild type, active compounds read low 1.01
